PMC5540273 (PLoS ONE, 2017)

What was measured:
Details in all cases: concentration: 1 μM, replicates: in singlicate; n = 1
ERK5 = test system: T1, ERK5
T1 construct: gene MAPK7

ERK8 = test system: T2, ERK8
T2 construct: gene MAPK15

ERN1 = test system: ERN1
FAK = test system: T3, FAK
T3 construct: gene PTK2

FER = test system: FER
FES = test system: FES
FGFR1 = test system: FGFR1
FGFR2 = test system: FGFR2
FGFR3 = test system: FGFR3
FGFR4 = test system: FGFR4
FGR = test system: FGR
FLT1 = test system: FLT1
FLT3-autoinhibited = test system: FLT3-autoinhibited
FLT3 = test system: FLT3
FLT4 = test system: FLT4
FRK = test system: FRK
FYN = test system: FYN
GAK = test system: GAK
GCN2(Kin.Dom.2,S808G) = test system: T4, GCN2(Kin.Dom.2,S808G)
T4 construct: gene EIF2AK4

GRK1 = test system: GRK1
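Note: KINOMEscan kinase panel screen.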

SMILES	%Inh (ERK5) [%]	%Inh (ERK8) [%]	%Inh (ERN1) [%]	%Inh (FAK) [%]	%Inh (FER) [%]	%Inh (FES) [%]	%Inh (FGFR1) [%]	%Inh (FGFR2) [%]	%Inh (FGFR3) [%]	%Inh (FGFR4) [%]	%Inh (FGR) [%]	%Inh (FLT1) [%]	%Inh (FLT3-autoinhibited) [%]	%Inh (FLT3) [%]	%Inh (FLT4) [%]	%Inh (FRK) [%]	%Inh (FYN) [%]	%Inh (GAK) [%]	%Inh (GCN2(Kin.Dom.2,S808G)) [%]	%Inh (GRK1) [%]
O=C(NCc1cccs1)c1cc(C(=O)c2c(Cl)cccc2Cl)c[nH]1 [GW823670]	0	0	0	91.3	1	0	0	0	0	0	7	2	0	2	2	0	0	0	8	0
CCC(=O)c1c(-c2ccccc2)c2cc(Cl)ccc2c(=O)n1Cc1cc(S(C)(=O)=O)n(CCC(C)(C)O)n1	15	0	18	10	10	5	0	22	29	8	11	29	2	0	15	13	10	8	0	8
CN(C)c1cc(-c2ccc3c(N)n[nH]c3c2)nc(N)n1 [GSK2219329]	0	0	0	0	16	0	0	2	7	0	19	20	0	0	19	0	11	0	0	0
OCCCNc1nccc(-c2c(-c3cccc(C(F)(F)F)c3)nn3cc(C(F)(F)F)ccc23)n1 [GW630813]	0	0	0	0	8	0	0	0	0	0	16	24	0	0	12	0	0	8	0	100
CCC(=O)c1c(-c2ccccc2)c2cc(Cl)ccc2c(=O)n1Cc1cc(S(C)(=O)=O)n(CC(F)F)n1	0	6	0	0	0	0	0	4	0	0	0	0	0	0	0	0	0	0	0	12
Cc1ccccc1COc1cc(-n2cnc3cc(Cl)ccc32)sc1C(N)=O [GW813349]	0	9	0	5	0	2	12	3	0	0	9	5	3	8	10	0	0	1	0	13
Cl.NS(=O)(=O)c1cccc(Nc2cc(-c3ccc(F)cc3)n[nH]2)c1 [GW824645]	0	3	21	0	41	0	0	0	0	0	0	0	77	88	0	0	0	0	0	23
FC(F)(F)c1ccc(-c2ncn(CCCN3CCOCC3)c2-c2ccncc2)cc1 [SB-217780]	0	1	26	1	9	4	90	0	6	1	11	22	23	14	2	12	10	0	8	12
CCC(=O)c1c(-c2ccccc2)c2cc(Cl)ccc2c(=O)n1Cc1ccc(C(=O)O)cc1	0	0	0	0	0	5	0	0	0	0	0	0	4	0	0	0	0	0	12	0
COc1cc(Nc2nccc(N3CCC(NC(=O)C4COc5ccccc5O4)C3)n2)cc(OC)c1OC (stereo not drawn) [GSK1379761]	0	0	2	0	17	0	3	30	9	0	33	23	0	37	25	3	29	37	0	0
CCCC(=O)Nc1n[nH]c2ncc(-c3cccc4ccccc34)cc12 [SB-642057]	0	0	0	8	3	0	0	0	0	19	10	10	5	0	1	0	42	0	0	0
CCC(=O)c1c(-c2ccccc2)c2cc(Cl)ccc2c(=O)n1Cc1cc(S(C)(=O)=O)n(CC(N)=O)n1	0	0	0	0	0	0	6	9	2	0	0	0	0	0	0	0	0	0	0	24
O=C(NCCNc1ccnc(Nc2ccc(F)cc2)n1)Nc1ccc2c(c1)OCO2 [GSK1379882]	2	0	30	0	0	0	0	0	2	0	0	0	12	0	9	0	34	14	0	0
Cc1nnc(-c2ccc3ncn(-c4ccc(S(C)=O)cc4)c3c2)o1 (stereo not drawn)	3	6	18	1	5	20	1	14	9	12	18	8	0	8	0	0	8	2	19	11
Cl.c1ccc(Cn2cnc3cc(Nc4ncnc5ccccc45)ccc32)cc1 [GW272142]	1	0	1	0	21	0	0	0	14	3	23	16	0	0	3	0	10	0	0	0
CCc1ccc(-c2ccc3c(c2)-c2nn(C)cc2S(=O)(=O)N3C)cc1	5	36	0	5	6	0	16	0	0	0	0	0	0	30	0	0	5	0	9	12
Cc1cccc(-c2cc(-c3c[nH]nc3-c3ccccn3)ccn2)c1 [GW679395]	0	0	0	0	4	0	0	0	0	4	36	13	0	0	0	15	16	82	0	3
CCC(=O)c1c(-c2ccccc2)c2cc(Cl)ccc2c(=O)n1Cc1cc(C(=O)NC2CC2)n(C)n1	4	0	12	0	0	22	4	2	0	0	20	0	0	0	1	8	0	1	0	0
COc1ccc(-c2coc3ccc(-c4nnc(SCc5cccc(C#N)c5)o4)cc23)cc1	0	14	11	0	10	7	11	13	17	17	0	0	10	13	0	0	5	12	0	9
CCS(=O)c1ccc(-c2coc3ccc(-c4nnc(C)o4)cc23)cc1 (stereo not drawn)	0	0	16	0	11	7	9	10	7	0	0	0	0	0	0	5	0	0	0	5
COc1cc2nccc(Nc3cccc(Oc4ccccc4)c3)c2cc1OC.Cl [GW284543]	26	13	8	23	30	4	17	26	6	8	25	24	10	6	38	0	36	0	0	0

SMILES	%Inh (ERK5) [%]	%Inh (ERK8) [%]	%Inh (ERN1) [%]	%Inh (FAK) [%]	%Inh (FER) [%]	%Inh (FES) [%]	%Inh (FGFR1) [%]	%Inh (FGFR2) [%]	%Inh (FGFR3) [%]	%Inh (FGFR4) [%]	%Inh (FGR) [%]	%Inh (FLT1) [%]	%Inh (FLT3-autoinhibited) [%]	%Inh (FLT3) [%]	%Inh (FLT4) [%]	%Inh (FRK) [%]	%Inh (FYN) [%]	%Inh (GAK) [%]	%Inh (GCN2(Kin.Dom.2,S808G)) [%]	%Inh (GRK1) [%]
CCCNC(=O)Nc1ccc(Oc2ncnc3ccn(C)c23)cc1	3	0	35	3	0	0	8	0	0	0	0	0	2	45	10	0	1	3	10	24
COc1cc(OC)cc(-c2cc3cnc(N)nc3nc2NC(=O)NC(C)(C)C)c1	2	29	0	0	0	0	97.8	96.7	96.3	54	0	38	0	0	73	0	1	0	3	13
O=C(Nc1ccc2c(c1)OCO2)NC1CCN(c2ccnc(NCc3ccc(F)cc3)n2)CC1 [GSK1379859]	0	0	0	0	8	0	4	0	0	0	9	15	0	0	9	0	31	4	1	0
Nc1ncnc2c1ncn2-c1cccc(F)c1 [SKF-97560]	3	0	27	1	14	0	0	12	1	90.7	0	22	35	47	19	0	0	1	0	10
COC(=O)c1c(-c2ccccc2)c2cc(Br)ccc2c(=O)n1Cc1ccc(NC(=O)CCC(=O)O)cc1	13	0	20	0	0	9	0	0	0	0	8	0	0	6	9	8	0	0	0	0
CCc1nc(-c2cccc(C)c2)c(-c2ccncc2)s1	4	6	0	99.9	13	0	0	0	0	0	19	13	0	0	0	9	0	49	3	25
COc1ccc(Nc2nccc(N3CCC(NS(=O)(=O)c4ccc(NC(C)=O)cc4)C3)n2)cc1 (stereo not drawn) [GSK1379729]	0	53	0	0	24	5	8	29	18	98.5	26	26	27	29	26	16	15	9	14	9
O=C(Nc1n[nH]c2cc(-c3ccccc3F)ccc12)C1CC1 [SB-733371]	16	43	0	0	0	1	1	0	0	0	14	29	0	38	0	0	0	0	0	12
CCn1c(-c2nonc2N)nc2ccccc21 [SB-693162/GW549034]	0	1	26	8	0	0	0	7	14	0	0	0	52	20	0	0	0	0	24	46
COc1cc2ncn(-c3cc(OCc4ccncc4Br)c(C(N)=O)s3)c2cc1OC [GW854278]	0	0	24	0	2	0	43	16	29	7	20	0	22	26	68	8	0	58	0	0
COc1cc2ncn(-c3cc(OCCCc4ccccc4)c(C(N)=O)s3)c2cc1OC [GSK205189]	0	3	0	0	10	0	0	9	16	0	21	23	0	5	0	0	24	66	0	5
COC(=O)c1c(-c2ccccc2)c2cc(Br)ccc2c(=O)n1Cc1ccc(S(C)(=O)=O)cc1	8	0	23	6	0	20	0	10	2	0	13	0	0	9	1	1	0	9	0	0
Cc1cc(Nc2nc(-c3cccc(C)n3)nc3ccccc23)ccn1 [GW872411]	3	13	0	0	0	0	12	0	0	0	0	0	0	7	0	0	0	0	0	13
Cc1cccc(-c2nc(Nc3ccc4c(cnn4C)c3)c3ccccc3n2)n1 [GW876731]	1	0	29	11	9	4	0	21	4	0	0	0	0	9	0	13	9	19	12	1
O=C(Nc1n[nH]c2nc(-c3ccccc3)c(Br)cc12)C1CC1 [SB-708998]	100	15	0	0	7	0	14	0	13	5	8	25	8	1	26	0	26	11	0	0
Cc1ccc(-c2ccc3c(ccc4sc5c(c43)NC[C@@H](C)N=C5N(C)C)n2)cn1	2	8	0	0	1	0	0	0	0	0	1	1	0	0	0	0	0	0	0	0
COc1cccc(C2=C(N(C)c3ccccc3)C(=O)NC2=O)c1 [SB-334865]	0	0	0	0	0	0	0	0	3	19	13	16	0	0	0	5	13	0	0	5
COc1ccc(-n2cnc3c(N)ncnc32)cc1 [SKF-97236]	0	40	0	13	13	0	27	0	0	18	0	24	34	83	22	0	25	27	0	0
Nc1ncnc2c1ncn2-c1ccc(Cl)cc1 [AH2635]	0	0	0	0	26	0	0	0	8	0	18	39	1	46	9	0	12	7	0	0
COc1cc2ncn(-c3cc(OCc4ccc(S(C)(=O)=O)cc4)c(C(N)=O)s3)c2cc1OC [GW869979]	0	12	6	2	0	0	0	5	4	0	0	0	14	4	15	0	0	7	0	10
COC(=O)c1c(-c2ccccc2)c2cc(C)ccc2c(=O)n1Cc1ccccc1	0	0	0	0	0	0	0	0	0	0	2	0	13	0	0	0	0	0	0	0
